40 compounds from PubChem BioAssay (Tox21) can be followed below.

SMILES strings stand for the structures. Inconclusive results are not listed. The source made the active and inactive calls. Calls follow the shape of the dose curve; as a rule, active = well fitted cell-killing curve with a large enough effect in the repeat runs; inconclusive = weak or mixed curves; inactive = no such curve, though single readings can be large or run the other way.
% is scaled to controls: 0 for no effect and ±100 for the full control effect.

This assay is described as follows: qHTS assay to identify small molecule agonists of the peroxisome proliferator-activated receptor delta (PPARd) signaling pathway - cell viability counter screen (AID 743211). Also: nearly all actives have a fitted effect of over 55% in size. Particulars: PPARd-bla HEK293H viability, CellTiter-Glo luminescence, 17 h; series mostly up to 62.6 µM. The source says: U.S. Tox21 Program National Center for Advancing Translational Sciences [NCATS] NIH Chemical Genomics Center [NCGC] U.S. Environmental Protection Agency [EPA] National Institutes of Environmental Health Sciences [NIEHS] National Toxicology Program [NTP] U.S. Food and Drug Administration [FDA] Tox21 Assay Overview: The peroxisome proliferator-activated receptors (PPARs) are lipid-activated transcription factors of the nuclear receptor superfamily with three distinct subtypes namely PPAR alpha, PPAR delta (PPARd) and PPAR gamma. All these subtypes heterodimerizes with Retinoid X receptor (RXR) and have different physiological functions. […] To identify the compounds that activate PPAR-delta signaling, GeneBLAzer PPAR delta UAS-bla HEK293H cell line (Invitrogen, Carlsbad, CA, USA) containing a beta-lactamase reporter gene under the control of an Upstream Activator Sequence (UAS) was used to screen the Tox21 compound library. The cytotoxicity of the Tox21 compound library against the PPARd-bla cell line was tested in parallel by measuring the cell viability using CellTiter-Glo assay (Promega, Madison, WI) in the same wells.
Tox21 Assay Protocol Summary: PPARd-bla cells were dispensed at 3000 cells/6uL/well in 1536-well black wall/clear bottom plates using a Multidrop Combi (Thermo Fisher Scientific, Waltham, MA) dispenser. After the assay plates were incubated at 37 C and 5% CO2 for 5 h, 23 nL of compounds dissolved in DMSO, positive controls or DMSO only was transferred to the assay plate by a Pintool station (Kalypsys, San Diego, CA). The assay plates were incubated at 37C for 17 h. After 1 uL of LiveBLAzerTM B/G FRET substrate was added using a Bioraptr Flying Reagent Dispenser (FRD) workstation (Beckman Coulter, Indianapolis, IN, USA), the plates were incubated at room temperature for 2 h, and fluorescence intensity was measured by an Envision plate reader (PerkinElmer, Shelton, CT). For cell viability readout that measures cytotoxicity, 3 ul/well of CellTiter-Glo reagent was added into the assay plates using a Bioraptr FRD. After 30 min incubation at room temperature, the luminescence intensity in the plates was measured using a ViewLux plate reader (PerkinElmer).
For orientation: In qHTS, concentration-response curves come from the screen itself.
`NC(=O)NC(=O)Cc1ccccc1`: the compound was called inactive.
On the same count and under the same terms, the entry for `CCCCC(=O)N(C)C` is “inactive”; for `Nc1ccc(C(=O)OCC(O)CO)cc1` (stereo not given) it is “inactive”.
Still for that read-out and setting: the entry for `CCOC(=O)C(C)(C)C` is “inactive”.
The same measure, in the same setting: the value for `Cc1ccc(C(=O)C(=O)O)cc1C` was “inactive”; that for `c1ccc(CNc2ncnc3nc[nH]c23)cc1` was “inactive”; that for `CCCCC(CC)CNC(=O)CC(C)OC(=O)CCC(=O)O` (stereo not given) was “inactive”.
For the compound `NS(=O)(=O)c1cc2c(cc1Cl)NC(C(Cl)Cl)NS2(=O)=O` (stereo not given), the result was inactive.
The same measure, in the same setting: the value for `Cn1c(=O)c2c(ncn2CC2OCCO2)n(C)c1=O` was “inactive”.
Still for that read-out and setting: the entry for `CCOC(=O)CC(CC(=O)OCC)(OC(C)=O)C(=O)OCC` is “inactive”; for `O=C1CC[C@H](C(=O)N2CCCCC2)N1` it is “inactive”; for `CCC1COC(=O)O1` (stereo not given) it is “inactive”.
On the same count and under the same terms, the value for `CCCCCN(CCCOC)C(=O)C(CCC(=O)O)NC(=O)c1ccc(Cl)c(Cl)c1` (stereo not given) was “inactive”; that for `O=S(=O)(O)c1cc(O)ccc1O` was “inactive”.
`CCCCOC(=O)[C@@H](C)Oc1ccc(Oc2ccc(C(F)(F)F)cn2)cc1`: the call was inactive.
Still for that read-out and setting: the entry for `CCCCCCCCCCCCCC(=O)OC` is “inactive”; for `Cc1cccc(Nc2ccncc2S(=O)(=O)NC(=O)NC(C)C)c1` it is “inactive”.
Same read-out and setting: the entry for `CCCCCC1Nc2cc(C(F)(F)F)c(S(N)(=O)=O)cc2S(=O)(=O)N1` (stereo not given) is “inactive”; for `C=C[Si](C)(C)O[Si](C)(C)C=C` it is “inactive”.
Same read-out and setting: the value for `CCCCCCCC[Si](OCC)(OCC)OCC` was “inactive”; that for `CCCCCC(=O)OCC` was “inactive”.
In the case of `Nc1c(NC/C=C\COc2cc(CN3CCCCC3)ccn2)c(=O)c1=O`, the compound was classed as inactive.
Still for that read-out and setting: the value for `O=C(c1ccc2c(c1)C(=O)OC2=O)c1ccc2c(c1)C(=O)OC2=O` was “inactive”.
Still for that read-out and setting: the entry for `COc1cc2c3cc1Oc1cc(ccc1O)C[C@@H]1c4c(cc(OC)c(O)c4Oc4ccc(cc4)C[C@@H]3N(C)CC2)CC[N+]1(C)C` is “inactive”.
The same measure, in the same setting: the value for `CC(=O)N1CCN(c2ccc(O)cc2)CC1` was “inactive”; that for `CC(=O)c1ccc(OCC(=O)N2CCCCC2)cc1` was “inactive”.
For the compound `NC(=O)NNC(N)=O`, the compound was called inactive.
On the same count and under the same terms, the entry for `CNC(=O)NC` is “inactive”; for `NC(Cc1c[nH]c2ccccc12)C(=O)O` (stereo not given) it is “inactive”.
Still for that read-out and setting: the value for `CCCC(C)CC` (stereo not given) was “inactive”.
On the same count and under the same terms, the entry for `NCCc1ccn[nH]1` is “inactive”.
Regarding `O=c1[nH]c(=O)c2[nH]c(=O)[nH]c2[nH]1`, the activity change, negative = cytotoxicity is 7.12% [at 13.2 µM] (inactive).
For `CC1CCC(C(C)(C)S)C(=O)C1` (stereo not given), the compound was classed as inactive.
Same read-out and setting: the value for `FC(F)(F)/C(=N\OCC1OCCO1)c1ccc(Cl)cc1` was “inactive”.
For `O=CO`, the activity change, negative = cytotoxicity was 1.94% [at 5.95 µM] (inactive).
For the compound `CC(C)(C)NCCO`, the compound was called inactive.
Still for that read-out and setting: the value for `O=[Si]=O` was “inactive”; that for `C[C@H](CCC(=O)NCC(=O)O)[C@H]1CC[C@H]2[C@@H]3[C@H](O)C[C@@H]4C[C@H](O)CC[C@]4(C)[C@H]3C[C@H](O)[C@]12C` was “inactive”.
The same measure, in the same setting: the entry for `CC(Cl)COP(=O)(OCC(C)Cl)OCC(C)Cl` (stereo not given) is “inactive”.
With `CC1(N)CCC(C(C)(C)N)CC1` (stereo not given), the outcome was inactive.
